Compound activity (PubChem)
These entries were drawn from the full list.
aSyn 5UTR act = Activators via SNCA 5'UTR binding, MLPCN. alpha-synuclein 5'UTR reporter, activators screen. activity score, % (tested at 7.5 µM), hits read low. hit rate 7.1% among 300,000. AID 1814; in the data active = activity score below about -60%
* marks the source's active call; other numbers are inactive results.

SMILES | aSyn 5UTR act
O=C(Nc1ccc(-c2noc(COc3ccccc3Cl)n2)cc1)c1ccco1 | -139.9*
COc1ccc(C(=O)Nc2ccc(C3CC3(Cl)Cl)cc2)cc1 (stereo unspecified) | -95.1*
O=C(C1CCCCN1S(=O)(=O)c1ccccc1[N+](=O)[O-])N1CCCC1 (stereo unspecified) | -61.7*
O=C(Nc1cc(-c2nc3ncccc3o2)ccc1Cl)c1ccc([N+](=O)[O-])o1 | -199.9*
Cc1ccc2nc(-c3ccc(NC(=S)NCCC(C)C)cc3)sc2c1 | -192.4*
Cc1ccc(NCCC(=O)c2cccs2)cc1Cl | -87.3*
CCc1ccc(S(=O)(=O)Nc2ccc(-c3nc4cccnc4s3)cc2)s1 | -97.8*
COc1ccccc1C(=O)Nc1ccccc1SC(=O)c1ccccc1OC | -112.3*
O=C(NC(=S)NCC1CCCO1)c1ccc(Cl)cc1 (stereo unspecified) | -106.1*
CCCNC(=O)c1ccc(N2CCC3(CC2)CC(c2ccccc2)=NO3)c(NC(=O)c2ccccc2)c1 | 59.4
Cc1cc(/C=C2/NC(=O)N(c3ccccc3)C2=O)c(C)n1C(C)C | -64.2*
Cc1nc(NC(=O)c2ccco2)sc1-c1csc(Nc2ccc(Cl)cc2)n1 | -69.7*
COc1ccc(C(CC(=O)c2ccccc2)S(=O)(=O)c2ccc(C)cc2)cc1 (stereo unspecified) | -186.1*
CN1CCN(C(=O)c2cc(-c3ccccc3)on2)CC1 | -80.2*
C=CCn1c2ccccc2c(=O)c2cc(C#Cc3ccsc3)ccc21 | -211.2*
COc1cc(/C=N/Nc2nc(-c3ccc(S(=O)(=O)N(C)C)cc3)cs2)ccc1O | -77.8*
Cn1c(=O)oc2cc(S(=O)(=O)CCC(=O)Nc3ccccc3)ccc21 | -64.0*
O=C(NC1CCCCC1)c1cc2cc(Br)ccc2o1 | -138.3*
COC(=O)c1cc(-c2ccccc2)sc1N | -77.4*
Cc1ccsc1CCNC(=O)C1CCC(=O)N(CCc2cccc(F)c2)C1 (stereo unspecified) | -102.3*
Fc1cccc(/C=N/NC(=S)Nc2ccccc2Cl)c1 | -230.5*
CC(C)c1ccc(NC(=O)CCc2ccccc2)cc1 | -388.9*
CSc1ccccc1OCc1cc(C(=O)N(C)CC2COCCO2)no1 (stereo unspecified) | -82.6*
N#Cc1c(C(F)(F)F)cc(-c2ccc(Cl)c(Cl)c2)nc1SCCN1CCOCC1 | -64.4*
Cc1nn(C)c(C)c1/C=C(/C(=O)C(C)(C)C)n1cncn1 | 88.9
SMILES | aSyn 5UTR act
COc1ccc(NC(=O)c2cccc([N+](=O)[O-])c2)cc1 | -105.0*
Brc1ccc(/C=N/Nc2ccccc2)cc1 | -91.9*
COc1cc(/C=N/NC(=O)c2ccncc2)ccc1OCC(=O)Nc1ccc(C)c(C)c1 | -75.6*
CCC(=O)Nc1nnc(/C=C/c2ccccc2)s1 | -137.7*
Cc1ccoc1C(=O)Nc1cccc2ccccc12 | -92.2*
O=S(=O)(NCC1(N2CCOCC2)CCCCC1)c1ccccc1Cl | -91.3*
O=c1oc(-c2ccc(Br)cc2)nc2ccccc12 | -130.0*
COc1cc(CN2CCC(C(=O)NCCC(C)C)CC2)ccc1OCc1ccccc1 | -173.0*
COc1ccc(NC(=S)N2CCC(c3ccccc3)C2)cc1 (stereo unspecified) | -169.2*
CN(/N=C/c1cc(Br)cc(Br)c1O)c1cccc(C(F)(F)F)n1 | 70.2
Nc1ccccc1N=Cc1ccc(-c2cccc(Cl)c2)o1 | -145.1*
O=C(Nc1cccc(-c2cn3ccccc3n2)c1)c1ccccc1 | -64.5*
N#CC1(c2ccc(NC(=O)c3ccccc3)cc2)CCCC1 | -89.4*
C(=C\c1nc(-c2cccnc2)no1)/c1ccccc1 | -153.5*
O=C(CCl)Nc1ccccc1C(=O)Nc1ccc2c(c1)OCO2 | -86.9*
Cc1ccc(-c2nn(-c3ccccc3)cc2/C=N/NC(=O)CSc2nnc(C)n2-c2ccccc2)cc1 | -124.5*
O=C(/C=C/c1ccc(OCc2ccccc2)c(OCc2ccccc2)c1)c1cccnc1 | -61.6*
COc1ccc(C(=O)/C=C/c2ccc(C)cc2)c(OC(=O)c2ccc([N+](=O)[O-])cc2)c1 | -87.0*
O=C(NCCc1ccc(F)cc1)Nc1ccccc1 | -70.1*
Cc1noc(/C=C/Nc2ccc(F)cc2F)c1[N+](=O)[O-] | -174.8*
[O-]/[N+](=C\c1ccco1)c1ccc(Cl)cc1 | -164.0*
Cc1ccc(C2=Nc3ccc(Br)cc3C(c3ccncc3)=NN2)cc1 | -69.7*
C/C(=N\NC(=O)c1c[nH]c2ccccc12)c1ccccn1 | 71.7
COC(=O)C(Cc1ccc(O)cc1)N1Cc2ccccc2C1=O (stereo unspecified) | -144.4*
CC1(C)Cc2c(c(N3CCOCC3)nc3sc(C(=O)Nc4ccccc4)c(N)c23)CO1 | -73.8*
